PubChem BioAssay AID1159580 (chemical genetic matrix, 2015)
Several values for one entry are separate records, joined by “and”; a condition that tells them apart may be missing. Equal entries are not always repeated. About 2,000 (36%) of roughly 5,500 compounds were called active. Inconclusive results (about 18%) are left out. Rule as the data show it: active = normalized growth mostly below about 0.91 (no sharp cut-off); inconclusive = no clear call, values can overlap the other calls; inactive = mostly above about 0.92. The list shows a part of the results.

Assay: chemical genetic growth profiling, strain panel (AID 1159580);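 also: tested at 20 µM; growth read once vehicle control cultures reached saturation at 30 °C; 1 = growth at the plate median or of vehicle wells; lower values mean less growth of the strain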
Conditions: S. cerevisiae deletion strains, growth OD

Measured: normalized growth

O=C1OC(c2ccc(O)cc2)(c2ccc(O)cc2)c2ccccc21
active: locus YDR334W, strain swr1, hits give low values 0.897 | locus YER155C, strain BEM2 (second series), hits give low values 0.826
inactive: locus YAL013W, strain DEP1, hits give low values 0.999 | locus YAL021C, strain ccr4, hits give low values 0.977 | locus YAL026C, strain drs2, hits give low values 0.978 | locus YAL030W, strain snc1, hits give low values 0.994 | locus YBL061C, strain skt5, hits give low values 0.984 | locus YBR009C, strain hhf1, hits give low values 0.988 | locus YBR021W, strain FUR4, hits give low values 1.01 | locus YBR023C, strain chs3, hits give low values 0.994 | locus YBR171W, strain sec66, hits give low values 0.981 | locus YBR229C, strain ROT2, hits give low values 0.997 | locus YBR231C, strain swc5, hits give low values 0.974 | locus YBR279W, strain paf1, hits give low values 0.988 | locus YCL011C, strain gbp2, hits give low values 0.968 | locus YCL016C, strain dcc1, hits give low values 1.01 | locus YCL029C, strain bik1, hits give low values 0.972 | locus YCL061C, strain MRC1, hits give low values 1 | locus YCL069W, strain vba3, hits give low values 0.969 | locus YCR088W, strain abp1, hits give low values 1 | locus YDL005C, strain med2, hits give low values 0.97 | locus YDL035C, strain GPR1, hits give low values 0.986 | locus YDL040C, strain nat1, hits give low values 0.986 | locus YDL074C, strain BRE1, hits give low values 0.98 | locus YDL101C, strain DUN1, hits give low values 0.98 | locus YDL134C, strain PPH21, hits give low values 0.989 | locus YDL185W, strain tfp1, hits give low values 0.954 | locus YDL192W, strain arf1, hits give low values 0.974 | locus YDR001C, strain nth1, hits give low values 0.965 | locus YDR069C, strain doa4, hits give low values 0.959 | locus YDR101C, strain arx1, hits give low values 0.973 | locus YDR137W, strain rgp1, hits give low values 0.976 | locus YDR150W, strain NUM1, hits give low values 1 | locus YDR159W, strain sac3, hits give low values 0.969 | locus YDR162C, strain NBP2, hits give low values 0.992 | locus YDR195W, strain ref2 0.973 | locus YDR297W, strain sur2, hits give low values 0.996 | locus YDR318W, strain mcm21, hits give low values 0.949 | locus YDR335W, strain msn5, hits give low values 0.97 | locus YDR388W, hits give low values 0.973 | locus YDR392W, strain spt3, hits give low values 0.958 | locus YDR502C, strain sam2, hits give low values 0.96 | locus YEL003W, strain gim4, hits give low values 0.964 | locus YEL037C, strain rad23, hits give low values 0.983 | locus YEL061C, strain CIN8 (second series), hits give low values 0.962 | locus YEL061C, strain CIN8, hits give low values 0.996 | locus YER015W, strain faa2, hits give low values 0.977 | locus YER016W, strain bim1, hits give low values 0.984 | locus YER110C, hits give low values 0.971 | locus YER111C, strain swi4, hits give low values 0.995 | locus YER155C, strain BEM2, hits give low values 0.994 | locus YER167W, strain BCK2, hits give low values 0.997 | locus YFR010W, strain ubp6, hits give low values 0.975 | locus YGL078C, strain dbp3, hits give low values 0.984 | locus YGL086W, strain mad1, hits give low values 0.992 | locus YGL167C, strain pmr1, hits give low values 0.983 | locus YGL173C, strain kem1, hits give low values 0.996 | locus YGL227W, strain vid30, hits give low values 0.987 | locus YGL240W, strain doc1, hits give low values 0.965 | locus YGL248W, strain PDE1, hits give low values 0.996 | locus YGL253W, strain hxk2, hits give low values 0.969 | locus YGR135W, strain pre9, hits give low values 0.964 | locus YGR252W, strain gcn5, hits give low values 1.03 | locus YHR013C, strain ard1, hits give low values 0.954 | locus YHR027C, strain rpn1, hits give low values 0.982 | locus YHR030C, strain SLT2, hits give low values 0.986 | locus YHR079C, strain IRE1 (second series), hits give low values 0.96 | locus YHR079C, strain IRE1, hits give low values 0.953 | locus YHR094C, strain hxt1, hits give low values 0.971 | locus YHR129C, strain ARP1, hits give low values 0.995 | locus YHR142W, strain chs7, hits give low values 0.977 | locus YHR200W, strain rpn10, hits give low values 0.967 | locus YIL066C, strain RNR3, hits give low values 0.996 | locus YIL073C, strain SPO22, hits give low values 0.844 | locus YIL125W, strain kgd1, hits give low values 0.956 | locus YIR030C, strain dcg1, hits give low values 0.985 | locus YJL092W, strain hpr5, hits give low values 0.995 | locus YJL095W, strain BCK1 (second series), hits give low values 0.977 | locus YJL095W, strain BCK1, hits give low values 1.04 and 0.981 | locus YJL115W, strain asf1, hits give low values 0.972 | locus YJL129C, strain trk1, hits give low values 0.949 | locus YJL134W, strain LCB3, hits give low values 0.988 | locus YJL154C, strain vps35, hits give low values 0.972 | locus YJL164C, strain tpk1, hits give low values 0.987 | locus YJL166W, strain qcr8, hits give low values 0.983 | locus YJL168C, strain set2, hits give low values 0.974 | locus YJL187C, strain SWE1 (second series), hits give low values 0.991
